# Experimental data as given in the supplement of paper PMC9177965.
# Several values for one entry are separate records, joined by “and”; a condition that tells them apart may be missing. Equal values may be shown once.
# System: HT29 RNF43 G659fs (RNF43 659mut, CRISPR-edited)
# Experiment: cell viability activity relative to DMSO (negative = inhibition); higher = more viable cells (less growth inhibition)
# Conditions: 5 µM; 96 h
# Method: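 Broad Repurposing Library primary screen at a single dose of 5 uM. HT29 sg-Ctrl and HT29 RNF43 G659fs CRISPR-edited isogenic cells were seeded at 2500 cells/well in 384-well plates in duplicate and treated for 96 h. Viability was read by CellTiter-Glo and reported as % activity relative to DMSO, with MG132 as the positive control (negative = growth inhibition).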
row,Structure (SMILES),cell viability activity
1,O=[N+]([O-])C=Cc1ccc2c(c1)OCO2,-25.8%
2,CN(C)C(=S)SSC(=S)N(C)C,-72.8%
3,CN1CCN(c2cccc3[nH]c(=O)oc23)CC1,-64.6%
4,CC(=O)O[C@H]1C[C@H](O[C@H]2[C@@H](O)C[C@H](O[C@H]3[C@@H](O)C[C@H](O[C@H]4CC[C@@]5(C)[C@H](CC[C@@H]6[C@@H]5C[C@@H](O)[C@]5(C)[C@@H](C7=CC(=O)OC7)CC[C@]65O)C4)O[C@@H]3C)O[C@@H]2C)O[C@H](C)[C@H]1O[C@@H]1O[C@H](CO)[C@@H](O)[C@H](O)[C@H]1O,-89.7%
5,CC(C)[C@]12O[C@H]1[C@@H]1O[C@]13[C@]1(O[C@H]1C[C@H]1C4=C(CC[C@@]13C)C(=O)OC4)[C@@H]2O,-90.2% and -88.7%
6,N#CC(C#N)=NNc1cccc(Cl)c1,-83.3%
7,CC(=O)O[C@@]12CO[C@@H]1C[C@H](O)[C@@]1(C)C(=O)[C@H](O)C3=C(C)[C@@H](O)C[C@@](O)([C@@H](OC(=O)c4ccccc4)[C@H]21)C3(C)C,-37.1%
8,NC(=O)c1cn([C@@H]2O[C@H](CO)[C@@H](O)[C@H]2O)c2ncnc(N)c12,-95.1%
9,CO[C@H]1C[C@H](O[C@H]2CC[C@@]3(C)[C@H](CC[C@@H]4[C@@H]3CC[C@]3(C)[C@@H](C5=CC(=O)OC5)[C@@H](OC(C)=O)C[C@]43O)C2)O[C@@H](C)[C@@H]1O,-84.3%
10,CC1CC(C)C(=O)C(C(O)CC2CC(=O)NC(=O)C2)C1 (stereo not given),-82.5%
11,CC(C)(C)c1cc(C=C(C#N)C#N)cc(C(C)(C)C)c1O,-79.1%
12,O=C1/C(=C/c2ccccc2)C[C@@]2(O)C3Cc4ccc(O)c5c4[C@@]2(CCN3CC2CC2)[C@H]1O5,-81.4%
13,COc1cccc2c1C(=O)c1c(O)c3c(c(O)c1C2=O)C[C@@](O)(C(=O)CO)C[C@@H]3O[C@H]1C[C@H](N2CCO[C@H](OC)C2)[C@H](O)[C@H](C)O1,-96.6%
14,CCN(CC)CCO[C@H]1CC[C@@]2(C)C(=CC[C@@H]3[C@@H]2CC[C@]2(C)C(=O)CC[C@@H]32)C1,-67.5%
15,C=C1[C@@H](C)[C@H]2[C@H](Cc3ccccc3)NC(=O)[C@]23OC(=O)/C=C/[C@H](O)CCC[C@@H](C)C/C=C/[C@H]3[C@@H]1O,-28.2%
16,C[C@]12CC[C@H](O)C[C@H]1CC[C@@H]1[C@@H]2C[C@@H](O)[C@]2(C)[C@@H](C3=CC(=O)OC3)CC[C@]12O,-78.8%
17,COc1cc2cc(c1Cl)N(C)C(=O)C[C@H](OC(=O)C(C)C)[C@]1(C)O[C@@H]1[C@H](C)[C@@H]1C[C@@](O)(NC(=O)O1)[C@H](OC)/C=C/C=C(\C)C2,-66.8%
18,C/C(=C\c1csc(C)n1)[C@@H]1C[C@@H]2O[C@@H]2CCC[C@H](C)[C@H](O)[C@@H](C)C(=O)C(C)(C)[C@@H](O)CC(=O)O1,-69%
19,CCNC(=O)C[C@@H]1N=C(c2ccc(Cl)cc2)c2cc(OC)ccc2-n2c(C)nnc21,-56.9%
20,COc1ccc(C[C@H]2NC[C@H](O)[C@H]2OC(C)=O)cc1,-91.2%

row,Structure (SMILES),cell viability activity
1,COc1cc2c(c(OC)c1OC)-c1ccc(OC)c(=O)cc1[C@@H](NC(C)=O)CC2,-55.9% and -56.4%
2,CC[C@H]1CN2CCc3cc(OC)c(OC)cc3[C@@H]2C[C@@H]1C[C@H]1NCCc2cc(OC)c(OC)cc21,-93.8% and -97.5%
3,C[C@@H]1CC[C@@]2(OC1)O[C@H]1C[C@H]3[C@@H]4CC=C5C[C@@H](O[C@@H]6O[C@H](CO)[C@@H](O[C@@H]7O[C@@H](C)[C@H](O)[C@@H](O)[C@H]7O)[C@H](O)[C@H]6O[C@@H]6O[C@@H](C)[C@H](O)[C@@H](O)[C@H]6O)CC[C@]5(C)[C@H]4CC[C@]3(C)[C@H]1[C@@H]2C,-25.8%
4,Cc1sc2c(c1C)C(c1ccc(Cl)cc1)=N[C@@H](CC(=O)OC(C)(C)C)c1nnc(C)n1-2,-60.2%
5,CC[C@@]1(O)C(=O)OCc2c1cc1n(c2=O)Cc2cc3ccccc3nc2-1,-94%
6,C[C@]12O[C@H](C[C@]1(O)CO)n1c3ccccc3c3c4c(c5c6ccccc6n2c5c31)CNC4=O,-88.5%
7,CCCCCCCCCCCCCCCC[n+]1ccccc1,-92.7%
8,Oc1cccc2cccnc12,-48.9%
9,C[C@@]1(CO)[C@H](O)CC[C@@]2(C)[C@H]1CC[C@H]1C[C@@H]3C[C@@]12CC[C@]3(O)CO,-31.8%
10,C[C@H]1CCC/C=C/[C@@H]2C[C@H](O)C[C@H]2[C@H](O)/C=C/C(=O)O1,-99.3% and -97.5%
11,C[C@]12CC[C@H](O)C[C@H]1CC[C@@H]1[C@@H]2CC[C@]2(C)[C@@H](C3=CC(=O)OC3)CC[C@]12O,-87.2%
12,CC[C@@H](C(=O)[C@@H](C)[C@@H](O)[C@H](C)[C@@H]1O[C@@H]([C@@H](CC)C(=O)O)CC[C@@H]1C)[C@H]1O[C@]2(C=C[C@@H](O)[C@]3(CC[C@@](C)([C@H]4CC[C@](O)(CC)[C@H](C)O4)O3)O2)[C@H](C)C[C@@H]1C,-79.3%
13,c1ccc2c(c1)[I+]c1ccccc1-2,-61.9%
14,Oc1cc(Cl)ccc1Oc1ccc(Cl)cc1Cl,-89.3%
15,C=C(C)[C@H]1Cc2c(ccc3c2O[C@@H]2COc4cc(OC)c(OC)cc4[C@@H]2C3=O)O1,-61.5%
16,COc1cc([C@@H]2c3cc4c(cc3[C@H](O)[C@H]3COC(=O)[C@H]23)OCO4)cc(OC)c1OC,-59.9%
17,C[C@@H]1O[C@@H](O[C@H]2C[C@@H](O)[C@]3(CO)[C@H]4[C@H](O)C[C@]5(C)[C@@H](C6=CC(=O)OC6)CC[C@]5(O)[C@@H]4CC[C@]3(O)C2)[C@H](O)[C@H](O)[C@H]1O,-90.4% and -90%
18,Clc1cccc(SC2CCNCC2)n1,-56.2%
19,C/C=C(\C)C(=O)N[C@@H](c1ccccc1)[C@@H](O)C(=O)O[C@H]1C[C@@]2(O)[C@@H](OC(=O)c3ccccc3)[C@@H]3[C@]4(OC(C)=O)CO[C@@H]4C[C@H](O)[C@@]3(C)C(=O)[C@H](OC(C)=O)C(=C1C)C2(C)C,-68.1%
20,COc1ccc(CCN2CCC(Nc3nc4ccccc4n3Cc3ccc(F)cc3)CC2)cc1,-23.2%
